# Data published in PubChem BioAssay (NCATS).
# Values joined by “and” are separate entries in the source; they are usually repeats but may differ in a detail not shown here. Equal entries are not always repeated. Inconclusive results are not listed. Active and inactive are the calls of the source. The call rests on the fitted dose curve; in most records, active means well fitted inhibition curve with a large enough effect; inconclusive means small, poorly fitted or top-dose-only effect; inactive means no such curve, though single readings can be large or run the other way. Where a SMILES comes first, the peptide text is derived from it. The star is where a group is joined. Cbz = O=C(OCc1ccccc1)*; CH2Cl = ClC*
# Test: Primary qHTS for inhibitors of nuclear receptor binding SET domain protein 2 (NSD2) in an RCH-ACV wild type WT cells (2C) (AID 1645877); further: nearly all actives have a fitted effect of over 70% in size
# Details: RCH-ACV (leukaemia line) NSD2 WT (2C) viability, CellTiter-Glo, 72 h; series mostly up to 44.9 µM; activity change, negative = cell killing: at the top concentration
# Text: Assay Provider: Jonathan D. Licht, MD
# University of Florida College of Medicine, Gainesville, FL
# Mutations in epigenetic regulators are common in relapsed pediatric acute lymphoblastic leukemia (ALL). Here, we uncovered the mechanism underlying the relapse of ALL driven by an activating mutation of the NSD2 histone methyltransferase (p.E1099K). […] Correction of this mutation restored glucocorticoid sensitivity. The transcriptional response to glucocorticoids was blocked in NSD2 mutant cells due to depressed glucocorticoid receptor (GR) levels and the failure of glucocorticoids to autoactivate GR expression. […] Pre-treatment of NSD2 p.E1099K cell lines and PDX samples with PRC2 inhibitors reversed glucocorticoid resistance in vitro and in vivo.
# High-throughput drug screening of isogenic RCH-ACV cell lines was performed at the National Center for Advancing Translational Science (NCATS), National Institutes of Health as previously described (1). Briefly, isogenic RCH-ACV NSD2 p.E1099K mutant (9B) and WT cells (2C) were plated at 500 cells/well in a 1536-well plate with a 72-hour incubation with compounds prior to addition of CellTiter-Glo to assess cell viability. NCATS libraries screened include: NPC, MIPE 5.0, Kinase and NPACT. To determine compound activity in the qHTS assay, the concentration-response data for each sample was plotted and modeled by a four-parameter logistic fit yielding IC50 and efficacy (maximal response) values. The area under the curve (AUC) of the dose-response curve ensures both efficacy (magnitude of cell killing) and potency (concentration that elicits cell killing) are accounted for in the analysis of activity.
# 1. Tobie D Lee, Olivia W Lee, Kyle R Brimacombe, Lu Chen, Rajarshi Guha, Sabrina Lusvarghi, Bethilehem G Tebase, Carleen Klumpp-Thomas, Robert W Robey, Suresh V Ambudkar, Min Shen, Michael M Gottesman, Matthew D Hall. A High-Throughput Screen of a Library of Therapeutics Identifies Cytotoxic Substrates of P-glycoprotein. Mol Pharmacol. 2019, Nov;96(5):629-640.
# On the % scale 0 is the no-effect control and ±100 the full control effect.
Compound,Potency,"activity change, negative = cell killing"
Cc1ccc(S(=O)(=O)NCc2ccc(C(=O)NCCN(Cc3ccccc3)C(C)C)cc2)cc1,23 µM (active),
C=C(NC(=O)C(=C)NC(=O)c1csc(C2=NC3c4csc(n4)C4NC(=O)c5csc(n5)C(C(C)(O)C(C)O)NC(=O)C5CSC(=N5)/C(=C/C)NC(=O)C(C(C)O)NC(=O)c5csc(n5)C3(CC2)NC(=O)C(C)NC(=O)C(=C)NC(=O)C(C)NC(=O)C(C(C)CC)NC2C=Cc3c(C(C)O)cc(nc3C2O)C(=O)OC4C)n1)C(N)=O (stereo not given),0.916 µM (active),
CC(C)n1nc(C#Cc2ccccc2)c2c(N)ncnc21,3.25 µM (active),
CN(C)C(=O)Nc1cc(-c2ccccc2)ccc1N(C)C,,-48.1% (inactive)
CCN1CCN(Cc2ccc(NC(=O)c3ccc(C)c(Oc4ncnc5[nH]c(C)cc45)c3)cc2C(F)(F)F)CC1,2.3 µM (active),
CC(O)C(C)n1ncn(-c2ccc(N3CCN(c4ccc(OCC5COC(Cn6cncn6)(c6ccc(Cl)cc6Cl)O5)cc4)CC3)cc2)c1=O (stereo not given),,-16.9% (inactive)
CC(C)(C)C1CCN(C(=O)n2ncc(C(O)(c3ccccc3)c3ccccc3)n2)CC1,11.5 µM (active),
COCCNCc1ccc(-c2cc3nccc(Oc4ccc(NC(=O)C5(C(=O)Nc6ccc(F)cc6)CC5)cc4F)c3s2)nc1,2.63 µM (active),
C/C=C(/C=C(C)/C=C/C=C/C=C(\C)C(=O)C12OC1C(O)(CCO)NC2=O)C(=O)OC (stereo not given),7.96 µM (active),
O=C(COc1ccc2ccccc2c1Br)Nc1cccnc1,,-2.17% (inactive)
CCNC(=O)c1noc(-c2cc(Cl)c(O)cc2O)c1-c1ccc(OC)cc1,0.115 µM (active),
O=C(Nc1nc2ccc([N+](=O)[O-])cc2s1)C1CCCCC1,12.9 µM (active),
COc1cc(CCc2ccc(OCC=C(C)C)cc2)cc(OC)c1OC,,-25.9% (inactive)
COc1ccc(NC(=O)C2C[C@H](C)CC[C@H]2C(C)C)cc1 (stereo not given in full),,-18.8% (inactive)
COC1CCN(c2cccc(-c3cc(NC(C)=O)nc(-n4nc(C)cc4C)n3)n2)CC1,16.3 µM (active),
C=C1CC[C@@H](O)[C@]2(C)C[C@H]3OC(=O)C(=C)[C@H]3CC12 (stereo not given in full),12.9 µM (active),
CN(C)CCC(CSc1ccccc1)Nc1ccc(S(=O)(=O)NC(=O)c2ccc(N3CCN(Cc4ccccc4-c4ccc(Cl)cc4)CC3)cc2)cc1[N+](=O)[O-] (stereo not given),0.515 µM (active),
CC(C)(CNC(=O)c1cccc(-c2noc(C(F)(F)F)n2)c1)c1coc(-c2ccccc2)n1,23.5 µM (active),
CN1c2c(nc(N)[nH]c2=O)NC[C@@H]1CNc1ccc(C(=O)N[C@@H](CCC(=O)O)C(=O)O)cc1,,-8.82% (inactive)
Cc1sc2c(c1C)C(c1ccc(Cl)cc1)=N[C@H](CC(=O)NCCCCNC(=O)COc1cccc3c1C(=O)N([C@H]1CCC(=O)NC1=O)C3=O)c1nnc(C)n1-2,0.129 µM (active),

Compound,Potency,"activity change, negative = cell killing"
Cn1c(=O)c(F)c(Nc2ccc(I)cc2F)c2c(=O)n(CC(O)CO)cnc21 (stereo not given),23.1 µM (active),
O=C(Nc1nnc(-c2ccc3c(c2)OCCO3)o1)C1CCCCC1,,-8% (inactive)
C=C1C(=O)O[C@@H]2/C=C(\CO)CC/C=C(/C=O)C[C@H](O)[C@@H]12,4.09 µM (active),
CC[C@H]1CN(c2nc(N)c(C(N)=O)nc2Cl)CCN1C1CCN(Cc2ccc(Cl)cc2)CC1,,-5.21% (inactive)
CC(C)(CO)c1cc2cc(NC(=O)C3(c4ccc5c(c4)OC(F)(F)O5)CC3)c(F)cc2n1CC(O)CO (stereo not given),,-20.6% (inactive)
OC(c1ccc(-c2ccc(CN3CCN(Cc4ccncc4)CC3)cc2)c(F)c1)(C(F)(F)F)C(F)(F)F,,-22.1% (inactive)
Cn1cc(-c2cnn3c(N)c(Br)c([C@@H]4CCCNC4)nc23)cn1,1.15 µM (active) and 4.17 µM (active),
Cn1nc(-c2ccc(C(F)(F)F)cc2)nc2c(=O)n(C)c(=O)nc1-2,2.3 µM (active),
NS(=O)(=O)c1ccc(N2CCN(CC[C@@H]3OCCc4ccccc43)CC2)cc1,,-10.9% (inactive)
CC1(C)CC[C@]2(C(=O)O)[C@H](O)C[C@]3(C)C(=CCC4[C@@]5(C)CC[C@H](O[C@@H]6O[C@H](CO[C@@H]7OC[C@H](O)[C@H](O)[C@H]7O[C@@H]7OC[C@H](O)[C@H](O)[C@H]7O)[C@@H](O)[C@H](O)[C@H]6O)C(C)(C)C5CC[C@]43C)[C@@H]2C1 (stereo not given in full),,-24.5% [at 9.23 µM] (inactive)
COc1cc(CCC2=NN=C(NC(=O)c3ccc(N4C[C@@H](C)N[C@@H](C)C4)cc3)C2)cc(OC)c1,5.78 µM (active),
O=C1NC(=O)C(c2cnc3ccccn23)=C1c1cn2c3c(cc(F)cc13)CN(C(=O)N1CCCCC1)CC2,5.2 nM (active) and 10.5 nM (active),
C=C1C(=O)OC2/C=C(\CO)CC/C=C(\C=O)C(OC)C(OC(=O)C(C)CC)C12 (stereo not given),5.02 µM (active),
C=C(C)C(=O)O[C@H]1[C@H]2C(=C)C(=O)O[C@@H]2C[C@@H](C)[C@@H]2O[C@@H]2C(=O)[C@](C)(O)[C@@H]1OC(=O)C(=C)C,1.26 µM (active),
Cc1cc2c(F)c(Oc3ncnn4cc(OCC(C)OC(=O)C(C)N)c(C)c34)ccc2[nH]1 (stereo not given),8.33 µM (active),
CC(C)C[C@H](NC(=O)CNC(=O)OCc1ccccc1)C(=O)N[C@@H](Cc1ccccc1)C(=O)CCl (Cbz-Gly-Leu-Phe-CH2Cl),3.65 µM (active),
C=C1C(=O)O[C@@H]2C[C@@]3(C)C[C@@H](O)C[C@H](C)C3=C[C@H]12,5.15 µM (active),
O=c1[nH]c2ccccc2n1CCN1CCN(c2cccc(C(F)(F)F)c2)CC1,,-16.4% (inactive)
COc1ccc2[nH]c(=O)c3c(c2c1)OC(C)(C)C=C3,14.5 µM (active),
COc1ccccc1N1CCN(CC[C@@](C)(C(=O)C2CCCCC2)c2ccccc2)CC1,18.3 µM (active),
